Measurements as given in PubChem BioAssay (NCI).
The panel holds about 79,000 compounds, 15% with a hit somewhere; the sample as a whole holds those more often. Unmarked numbers belong to inactive results. Activity calls are given as the source filed them. Rule as the data show it: active = growth inhibition above about 70%; inactive = the rest.

Columns and labels:
[1] = NCI Yeast Anticancer Drug Screen. Data for the rad50 strain (AID 155);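 also: 0% = growth of vehicle-only cultures of the same strain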; conditions: S. cerevisiae rad50 strain growth inhibition, stronger effect = higher value
In short: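 Yeast carrying a defined DNA repair defect were exposed to test compounds, and growth was compared with vehicle-treated controls to give percent inhibition.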

[2] = NCI Yeast Anticancer Drug Screen. Data for the mec2-1 strain (AID 157); conditions: S. cerevisiae mec2-1 strain, stronger effect = higher value
In short: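 Strain: mec2-1 (DNA repair/cell cycle alteration). Compound exposure, then growth measured; inhibition expressed relative to vehicle.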

[3] = NCI Yeast Anticancer Drug Screen. Data for the sgs1 mgt1 strain (AID 161);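 also: 0% = growth of cultures given vehicle only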; conditions: S. cerevisiae sgs1 mgt1 strain, stronger effect = higher value
In short: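 Genetically altered yeast, compound exposure, growth inhibition relative to vehicle.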

[4] = NCI Yeast Anticancer Drug Screen. Data for the cln2 rad14 strain (AID 165);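 also: 0% = growth equal to vehicle treated cultures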; conditions: S. cerevisiae cln2 rad14 strain, stronger effect = higher value
In short: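 Compounds are applied to the cln2 rad14 yeast strain, and growth is then compared with that of vehicle-treated cultures to give inhibition.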

[5] = NCI Yeast Anticancer Drug Screen. Data for the bub3 strain (AID 167); conditions: S. cerevisiae bub3 mutant strain, stronger effect = higher value
In short: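 Compounds were applied to a genetically altered yeast strain carrying a cell-cycle control defect. Growth inhibition was scored against vehicle-treated controls.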

[6] = NCI Yeast Anticancer Drug Screen. Data for the mlh1 rad18 strain (AID 175); conditions: S. cerevisiae mlh1 rad18 strain growth inhibition, stronger effect = higher value
In short: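 Read-out is yeast growth inhibition, calculated against vehicle-only controls. The compound was applied to a strain engineered with DNA damage repair alterations.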

[7] = at 5.0 µM (retest, dose inferred, filed as 0.5)
[8] = at 50.0 µM (retest, dose inferred, filed as 5.0)

Row | Compound | growth inhibition [1, 7] | growth inhibition [1, 8] | growth inhibition ([1]; at 50.0 µM) | growth inhibition [2, 7] | growth inhibition [2, 8] | growth inhibition ([2]; at 50.0 µM) | growth inhibition [3, 7] | growth inhibition [3, 8] | growth inhibition ([3]; at 50.0 µM) | growth inhibition [4, 7] | growth inhibition [4, 8] | growth inhibition ([4]; at 50.0 µM) | growth inhibition [5, 7] | growth inhibition [5, 8] | growth inhibition ([5]; at 50.0 µM) | growth inhibition [6, 7] | growth inhibition [6, 8] | growth inhibition ([6]; at 50.0 µM)
1 | O=C1c2ccccc2/C=C\C(c2ccccc2)=N/N1c1ccccc1Cl | 7% | 52% | 84.8% (active) | 0% | 69% | 83.5% (active) | 9% | 81% (active) | 83.8% (active) | -2% | 37% | 60.2% | -4% | 52% | 85.2% (active) | 7% | 48% | 84.7% (active)
2 | CC(=O)Oc1c(C)cc(C)cc1Cc1cc(C(C)=O)cc(Cc2cc(C)cc(C)c2OC(C)=O)c1OC(C)=O | 30% | 91% (active) | 94.5% (active) | 17% | 88% (active) | 93.2% (active) | 47% | 91% (active) | 95.6% (active) | 28% | 88% (active) | 97% (active) | 22% | 87% (active) | 94.3% (active) | 46% | 91% (active) | 92.5% (active)
3 | S=C(Nc1ccccc1)SCc1ccc(Cl)cc1 | 1% | 96% (active) | 90.6% (active) | -6% | 98% (active) | 67.2% | 1% | 96% (active) | 84.7% (active) | -6% | 96% (active) | 38.5% | -5% | 97% (active) | 86.4% (active) | -7% | 97% (active) | 85.5% (active)
4 | CCOC(=O)C(Cl)C(Cl)C(=O)OCC (stereo not given) | 12% | 98% (active) | 98.8% (active) | 6% | 98% (active) | 99% (active) | 2% | 99% (active) | 99.5% (active) | 6% | 98% (active) | 98.4% (active) | 22% | 98% (active) | 99% (active) | 12% | 99% (active) | 99% (active)
5 | O=S(=O)(Nc1ccccc1C(F)(F)F)c1ccc(F)cc1 | -23% | 49% | 80.6% (active) | 6% | 59% | 46.5% | -11% | 43% | 56.4% | -21% | 69% | 33.4% | -16% | 61% | 35.4% | -13% | 83% (active) | 80.2% (active)
6 | COc1ccc(C2C3C(=O)OCCOC(=O)C3C2c2ccc(OC)c(OC)c2)cc1OC (stereo not given) | 1% | 49% | 12.5% | 13% | 51% | 17.2% | 4% | 49% | 14.2% | 21% | 59% | 7.7% | 15% | 62% | 18.9% | 15% | 67% | 37.5%
7 | O=C1c2ccccc2-c2nnc3c(c21)Cc1ccccc1C3 | -4% | 38% | 50.9% | -21% | 16% | 43% | -7% | 1% | 17.1% | -8% | 27% | 40.5% | 9% | 26% | 67.5% | -6% | 37% | 71% (active)
8 | CCC/C(C)=N/NC(=S)SC | 70% (active) | 95% (active) | 96.8% (active) | 38% | 95% (active) | 90.5% (active) | 27% | 96% (active) | 94.2% (active) | 6% | 84% (active) | 77.5% (active) | 65% | 94% (active) | 96.7% (active) | 72% (active) | 95% (active) | 96.3% (active)
9 | CSC(=S)CC(O)[C@@H]1CC2c3ccccc3C1c1ccccc12 (stereo not given in full) | -5% | 94% (active) | 76.7% (active) | 1% | 93% (active) | 84.3% (active) | 1% | 93% (active) | 65.7% | 2% | 92% (active) | 79.7% (active) | 17% | 93% (active) | 77% (active) | 5% | 93% (active) | 71.5% (active)
10 | CCCCCC(/C=N/NC(N)=S)C(O)(C(F)(F)F)C(F)(F)F (stereo not given) | -21% | 51% | 77.6% (active) | -17% | 47% | 62.4% | -7% | 28% | 73% (active) | -11% | 77% (active) | 61% | -11% | 77% (active) | 35% | -27% | 78% (active) | 67.9%
